In PMC7819943, “Rice protein-binding microarrays: a tool to detect cis-acting elements near promoter regions in rice”:
The full ranking holds about 68,000 sequences; the median of “fluorescence intensity (a.u.)” is about 9,100, and the highest 2% start at about 16,000. The full list was thinned out, with the highest values kept by preference.

What follows are sequences tested against OsWRKY34 (Oryza sativa, UniProt Q0JBA9 1-250) (assay: protein-binding microarray (RPBM); PBS, 2% BSA, 51.3 ng/ul salmon testes DNA, 50 uM zinc acetate, 200 nM TF, 25 C, 1 h; high values mean tight binding). Conditions: protein: recombinant; tags: N-terminal polyhistidine and DsRed monomer fusion (pET32a); label: CyDye5-dUTP incorporated in the synthesized complementary strand; 3' TTTTT single-stranded linker to array surface; dsDNA, one strand shown.
In short: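 The binding signal is fluorescence intensity per feature, in arbitrary units, read on an Axon 4000B scanner. Polyhistidine- and DsRed-tagged transcription factors (N-terminal fusions) from E. coli BL21-CodonPlus were purified on Ni–NTA and applied at 200 nM for 1 h at 25 °C to a double-stranded, BSA-blocked custom Agilent array in buffer with 50 µM zinc acetate.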

OsWRKY34, sequence (Q0JBA9 entry or part of it): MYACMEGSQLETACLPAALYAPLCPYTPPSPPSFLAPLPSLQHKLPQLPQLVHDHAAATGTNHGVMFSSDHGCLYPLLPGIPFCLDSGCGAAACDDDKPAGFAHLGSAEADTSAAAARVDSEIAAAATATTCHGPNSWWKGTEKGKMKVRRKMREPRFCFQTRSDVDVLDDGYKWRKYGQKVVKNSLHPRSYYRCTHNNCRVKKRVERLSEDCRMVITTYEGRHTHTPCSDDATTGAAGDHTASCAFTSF

Sequence | binding signal
CCCCACCGCCCACCGCCCACCGCCCACCCACCTCCGCACCCGGAGTCACCTAGTGCAG | 11600 fluorescence intensity (a.u.)
CATCTGATCGGCATCGGCATCGTCCTCGTCCTCGGCATCACGGAGTCACCTAGTGCAG | 9990 fluorescence intensity (a.u.)
CTTTCTTTCTTTCTTTCTTCTTTTTTTTCTTTTTTTTTTGCGGAGTCACCTAGTGCAG | 8640 fluorescence intensity (a.u.)
AGGTTCTATGACAGTATTGCACCCGGTTTTGTCAGCTGACCGGAGTCACCTAGTGCAG | 8600 fluorescence intensity (a.u.)
AGCCATCTTAAGTTAGGAACAGTTTCTTTTTTTAGAACTACGGAGTCACCTAGTGCAG | 8290 fluorescence intensity (a.u.)
GTGGGGCCCACCTGTCGGGGCGGTTGATGGGCTCTTCTAGCGGAGTCACCTAGTGCAG | 8370 fluorescence intensity (a.u.)
ATGATGCCGTTGACTTTTTGAACAACGTTTGACTATTCGTCGGAGTCACCTAGTGCAG | 32600 fluorescence intensity (a.u.)
GCTCCGCCTGCCAGATCCATATGAGCCACCTGCGCCGCTACGGAGTCACCTAGTGCAG | 8720 fluorescence intensity (a.u.)
CCCATTCTTTCACTTTTGACCTTTTTTTATCATTTTGTTTCGGAGTCACCTAGTGCAG | 9510 fluorescence intensity (a.u.)
CGTCTTTTCTCCTTGTCTTGCTAGCCATATCAACGGAAGGCGGAGTCACCTAGTGCAG | 8080 fluorescence intensity (a.u.)
TCCTCATGCCTCTTTTTCCTCCTCCTTCCTTCTCTCATTCCGGAGTCACCTAGTGCAG | 10200 fluorescence intensity (a.u.)
CTAACCTGGACCGTCCATCCGCGCGAAGTTTTCTCCACCGCGGAGTCACCTAGTGCAG | 9060 fluorescence intensity (a.u.)
TTGTCTCCTATCTTGTGCCGTGCCTTCTTAAACCATTGCTCGGAGTCACCTAGTGCAG | 8610 fluorescence intensity (a.u.)
TCGGTCGGGTCGGGTCGGGTCGCGTCGCGTGGGCTGCATGCGGAGTCACCTAGTGCAG | 12200 fluorescence intensity (a.u.)
GTGCGACGGCGGCGGCGAAGTCAGTCCCCTCCTCGAGGGGCGGAGTCACCTAGTGCAG | 27700 fluorescence intensity (a.u.)
AATCTAACGGGTGGGTCTCATGTATTGATGAGGAAGAAGACGGAGTCACCTAGTGCAG | 20800 fluorescence intensity (a.u.)
TCCGTCGTCTTCCTTTACTGGTTCTATGTCTTCTCAGTAACGGAGTCACCTAGTGCAG | 10800 fluorescence intensity (a.u.)
GTGGTGGGTGGTGGCCGCGCTGCTGCGCGGTGGGTCGCATCGGAGTCACCTAGTGCAG | 11400 fluorescence intensity (a.u.)
TTTCGATTGATTTTGCCTCCTGAAGCGTTGTCTAGCTTTTCGGAGTCACCTAGTGCAG | 8180 fluorescence intensity (a.u.)
AACTGAATTGTTGGTTTTTTCGGTTTTCGGTTGTCAGTTCCGGAGTCACCTAGTGCAG | 11900 fluorescence intensity (a.u.)
AATAGATGACGCCGTTGATTTTTTCTCACATGTTTGACCACGGAGTCACCTAGTGCAG | 11700 fluorescence intensity (a.u.)
ACGTCTCCACCACCACCACCGGCCAAACGCCGACCTCATCCGGAGTCACCTAGTGCAG | 9450 fluorescence intensity (a.u.)
GTGAGGTGGGGTGGTGTGGCTTCTGCTGCTGCTGCTACTGCGGAGTCACCTAGTGCAG | 15100 fluorescence intensity (a.u.)
CGTTCCACCGCCGCGCCTCTTCCCCGCCCCGATCGGCTGCCGGAGTCACCTAGTGCAG | 8810 fluorescence intensity (a.u.)
GGGAGGGGCGGCCCAGCGGCAGCGGAGGGGAGGGAGGATGCGGAGTCACCTAGTGCAG | 8640 fluorescence intensity (a.u.)
CCCTCCGTATTTTAATGTATGACGCCGTTGACTTTTTGACCGGAGTCACCTAGTGCAG | 26800 fluorescence intensity (a.u.)
CTAGTTGTGTTTGTTAATTTCTTTCTATACATGGGTTACCCGGAGTCACCTAGTGCAG | 11700 fluorescence intensity (a.u.)
TCACATCTCATTTTATGTTGGTTTTTTATGGGACGGGAGGCGGAGTCACCTAGTGCAG | 10200 fluorescence intensity (a.u.)

Sequence | binding signal
CGTTCCTTGGTATTCTCCCTCGTGGTGTAAATGTACGTATCGGAGTCACCTAGTGCAG | 9740 fluorescence intensity (a.u.)
GGTTTTGCGGTTGAGCGAAACGACCCAATGGGAATCAAGACGGAGTCACCTAGTGCAG | 60000 fluorescence intensity (a.u.)
TCATATTGTACCTTCCACTTTTATTCTTTTAAAGCCTATACGGAGTCACCTAGTGCAG | 9560 fluorescence intensity (a.u.)
GCAGACAACTCCGTCGCTGTTACTTCCTCTATGCCAAAACCGGAGTCACCTAGTGCAG | 9350 fluorescence intensity (a.u.)
AGTTGATCGCGGTCAAATCGTCACGTTAGTTGAACCCGGTCGGAGTCACCTAGTGCAG | 8260 fluorescence intensity (a.u.)
CCTCGCTCCTCCTCGTCGCAGATCGATCTCAAACCTTCAGCGGAGTCACCTAGTGCAG | 8730 fluorescence intensity (a.u.)
ACCTCTGTTTTTAATAGATGACGTGTCGTTGACTTTTTATCGGAGTCACCTAGTGCAG | 13300 fluorescence intensity (a.u.)
CTTCTTCCACTTGAAGCTTTTTCTCTCTTGGTCTTATCCTCGGAGTCACCTAGTGCAG | 9690 fluorescence intensity (a.u.)
TCCGTTTTTGTGGTTTTCGATGGATTCCGTCGTCGCCGACCGGAGTCACCTAGTGCAG | 9660 fluorescence intensity (a.u.)
AGGAGGGGTATTGTTGCTAATCTTGATTGTTTTACTCTTGCGGAGTCACCTAGTGCAG | 17000 fluorescence intensity (a.u.)
GGCTGCTATATTGACCTTGCTCTTATTCCTTCATTCAATTCGGAGTCACCTAGTGCAG | 10500 fluorescence intensity (a.u.)
CGTCACTTTTTTTTCTCCCCTATTTCTTTTCTCCTTTTCTCGGAGTCACCTAGTGCAG | 10900 fluorescence intensity (a.u.)
CCCGGCCGCTCTCTCCGGGTGGGGTGGTGGGTGGCAAGGGCGGAGTCACCTAGTGCAG | 21100 fluorescence intensity (a.u.)
TCTTCTTCCATGGTCTTTTCTAGATAAGGCTCTCTAATGTCGGAGTCACCTAGTGCAG | 8620 fluorescence intensity (a.u.)
TGTATGATGCTGTTGACTTTTTATCCAACGTTTGACCATCCGGAGTCACCTAGTGCAG | 21200 fluorescence intensity (a.u.)
TCGCTAGGAGTGGTGGTGGTGGTGGGAGGAGGAGGCGATGCGGAGTCACCTAGTGCAG | 13000 fluorescence intensity (a.u.)
CAGTGTAGGGGAGAGAGAGAGAGAGTGGGGTAGAGGGATGCGGAGTCACCTAGTGCAG | 8980 fluorescence intensity (a.u.)
CTTCCCTAAATGTTTAACGCCATTGACTTTTTTAAACATGCGGAGTCACCTAGTGCAG | 12900 fluorescence intensity (a.u.)
TTTTTGGGGTTTTCTCTTCTTGATTGATTCGTTCTTGGCGCGGAGTCACCTAGTGCAG | 13100 fluorescence intensity (a.u.)
AGTTTCAGAACTCACCTCTTTATTAATACATTTAGTTGTTCGGAGTCACCTAGTGCAG | 8850 fluorescence intensity (a.u.)
GTGCGTGTAAACTTTTTTGGGGTTGTTTTGGGCGGTTACTCGGAGTCACCTAGTGCAG | 18200 fluorescence intensity (a.u.)
TTCTTTTGTTGTCCAATTCATTTCCATTTCTTGCCGTTTTCGGAGTCACCTAGTGCAG | 8320 fluorescence intensity (a.u.)
GAGGGGTTTCATTGTTATTTTTGGGTAATCCAAATTTACACGGAGTCACCTAGTGCAG | 16300 fluorescence intensity (a.u.)
CCGAAGATATCAACCAAACAGACCCGAACTTCTTCCCATTCGGAGTCACCTAGTGCAG | 8360 fluorescence intensity (a.u.)
TGAGAAAGAGAGAGAGAGGGAGATGGCTGGGGAGACGGGGCGGAGTCACCTAGTGCAG | 9660 fluorescence intensity (a.u.)
TTTCTCTTTGCACCCTAGCCTCATGTTCTTCTTCTTCCTCCGGAGTCACCTAGTGCAG | 8680 fluorescence intensity (a.u.)
TTCAGAGTATTGTGATCCTTAAATCGAACCGTTGACTCTACGGAGTCACCTAGTGCAG | 9490 fluorescence intensity (a.u.)
